PubChem BioAssay (NCATS)
Records with an inconclusive call do not appear. Activity calls are given as the source filed them. Unless noted, the call rests on the fitted dose curve.

Legend:
[1] = Cell Viability - BJ (AID 421); settings: BJ fibroblast viability, qHTS;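 further: potency means the concentration at half of the fitted maximal effect; cells exposed to compound for 40 hours at 37 °C before readout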
How it was run: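 Luminescent ATP signal (CellTiter-Glo, 20 min at room temperature) served as the read-out of viable BJ cells after 40 hours of compound treatment. Responses were scaled between DMSO and 100 uM tamoxifen, and AC50 values were obtained by Hill modeling.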

[2] = Cell Viability - Jurkat (AID 426;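 active means dose-dependent loss of cell ATP signal giving a full or clear fitted curve, ranked by lower potency value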; further: potency means the concentration at half of the fitted maximal effect); settings: qHTS
How it was run: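 Jurkat (clone E6-1, human T-cell leukemia) cells, 5000/well in complete medium, were exposed to compound for 40 hr at 37 °C. Viability was read as intracellular ATP by CellTiter-Glo luminescence; AC50 came from Hill fits of concentration-response data.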

[3] = Cell Viability - Hek293 (AID 427;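 active means compounds whose dose-response curve shows a full or clear partial loss of cell viability, called from curve shape rather than a numeric limit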;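 further: potency means the concentration at half of the fitted maximal effect; cells exposed to compound for 40 hours at 37 °C before reading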); settings: qHTS
How it was run: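 Luminescent ATP read-out (CellTiter-Glo, 20 min RT) after 40 hr compound exposure at 37 °C in complete medium. Signal normalized to DMSO (basal) and 100 uM tamoxifen (100% inhibition); concentration-response fitted with the standard Hill equation to give AC50.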

[4] = Cell Viability - HepG2 (AID 433); settings: qHTS;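 further: potency means the concentration at half of the fitted maximal effect; potency for ATP loss meaning cytotoxicity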
How it was run: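 ATP luminescence (CellTiter-Glo) after 40 h compound exposure, 37 °C, HepG2, 1500 cells/well, complete medium. Normalized: DMSO = basal, 100 uM tamoxifen = 100% inhibition. AC50 via standard Hill equation.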

[5] = Cell Viability - MRC5 (AID 434); settings: MRC5 lung fibroblast viability, qHTS;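 further: potency means the concentration at half of the fitted maximal effect; potency reflects cytotoxicity seen as loss of intracellular ATP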
How it was run: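 MRC5 normal human lung fibroblasts (1500/well) were treated with compounds for 40 hr at 37 °C in complete medium, and viable cells were measured as intracellular ATP by CellTiter-Glo luminescence. AC50 came from Hill fits, normalized to DMSO and 100 uM tamoxifen.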

[6] = Cell Viability - SK-N-SH (AID 435); settings: SK-N-SH neuroblastoma cell viability qHTS; further: potency means the concentration at half of the fitted maximal effect
How it was run: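 CellTiter-Glo ATP luminescence, 20 min RT read; cells pre-plated 5 hr, compound 40 hr at 37 °C, 1500 cells/well, complete medium. Normalized DMSO = 0, 100 uM tamoxifen = 100% inhibition; Hill-fit AC50.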

[7] = target: Mitogen-activated protein kinase 10 (Mus musculus) (UniProt Q61831); test: JNK3 AlphaScreen Assay (AID 530; active means well fitted curve in either direction with a large enough effect, not every such curve was filed as active;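 further: kinase came from lysate of stimulated human HepG2 cells; signal reports phosphorylation of biotinylated GST-cJun 1-79 at Ser73 with 10 µM ATP; on the % scale 0 is the no-effect control and ±100 the full control effect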); settings: JNK3 lysate, c-Jun phosphorylation; series mostly up to 57.1 µM
How it was run: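 JNK3 came from HepG2 lysates pre-activated with IL-1beta and TNF-alpha and phosphorylated biotinylated GST-cJun (1-79) at 10 uM ATP, pH 7.6, room temperature. Compounds were titrated. AlphaScreen signal used anti-phospho-cJun (Ser73) antibody.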

[8] = Cell Viability - NIH 3T3 (AID 541; active means well fitted curve in the direction sought with a large enough effect; an effect the other way counts as inactive or inconclusive;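 further: plate controls were DMSO alone for no effect and tamoxifen positive control for full effect; nearly all actives have a fitted effect of over 25% in size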); settings: NIH 3T3 cell viability, qHTS; activity change, negative = cytotoxicity: at 92.2 µM (top of the series)
How it was run: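 NIH 3T3 mouse embryo fibroblasts (1000 cells/well) were plated in complete medium and treated with compound for 40 hr at 37 °C. Viability was read as intracellular ATP by CellTiter-Glo luminescence; AC50 values came from Hill-equation fits of concentration-response data.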

[9] = Cell Viability - HUV-EC-C (AID 542; active means well fitted curve in the direction sought with a large enough effect; an effect the other way counts as inactive or inconclusive; further: on the % scale 0 is the no-effect control and ±100 the full control effect; nearly all actives have a fitted effect of over 35% in size); settings: HUV-EC-C endothelial cell viability, qHTS; series mostly up to 92.2 µM
How it was run: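 HUV-EC-C normal human vascular endothelial cells, 1000 cells/well, pre-incubated 5 hr at 37 °C, then exposed to compounds for 40 hr at 37 °C in complete medium. Viability measured as intracellular ATP by CellTiter-Glo luminescence; AC50 from Hill fits.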

[10] = Cell Viability - N2a (AID 540; active means well fitted curve in the direction sought with a large enough effect; an effect the other way counts as inactive or inconclusive;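 further: plate controls were DMSO alone for no effect and tamoxifen control for full effect; nearly all actives have a fitted effect of over 45% in size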); settings: N2a mouse neuroblastoma cell viability; activity change, negative = cytotoxicity: at 92.2 µM (top of the series)
How it was run: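 Mouse neuroblastoma N2a cells (1500/well) were preincubated 5 hr at 37 °C, then exposed to compounds for 40 hr at 37 °C in complete medium. Viability was read as intracellular ATP by CellTiter-Glo luminescence; AC50 from Hill fits.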

CC(=O)Nc1cccc(N)c1
inactive: Potency [1] > 92 µM | Potency [2] > 92 µM | Potency [3] > 92 µM | Potency [4] > 92 µM | Potency [5] > 92 µM | Potency [6] > 92 µM | outcome [7] | Potency [8] | Potency [9]

CNc1ccc([N+](=O)[O-])cc1
inactive: Potency [1] > 92 µM | Potency [2] > 92 µM | Potency [3] > 92 µM | Potency [4] > 92 µM | Potency [5] > 92 µM | Potency [6] > 92 µM | outcome [7] | activity change, negative = cytotoxicity [10] -12.7% | Potency [9]

CCCCCCCCC
inactive: Potency [1] > 92 µM | Potency [2] > 92 µM | Potency [3] > 92 µM | Potency [4] > 92 µM | Potency [5] > 92 µM | Potency [6] > 92 µM | outcome [7] | Potency [8] | Potency [9]

O=[N+]([O-])c1ccc(Cl)cc1Cl
inactive: Potency [1] > 92 µM | Potency [2] > 92 µM | Potency [3] > 92 µM | Potency [4] > 92 µM | Potency [5] > 92 µM | Potency [6] > 92 µM | outcome [7] | Potency [8] | Potency [9]

c1ccc2c(c1)ccc1ncccc12
inactive: Potency [1] > 92 µM | Potency [2] > 92 µM | Potency [3] > 92 µM | Potency [4] > 92 µM | Potency [5] > 92 µM | Potency [6] > 92 µM | outcome [7] | Potency [8] | Potency [9]

C1CCOC1
inactive: Potency [1] > 92 µM | Potency [2] > 92 µM | Potency [3] > 92 µM | Potency [4] > 92 µM | Potency [5] > 92 µM | Potency [6] > 92 µM | outcome [7] | Potency [8]

CC(=O)CCc1ccccc1
inactive: Potency [1] > 92 µM | Potency [2] > 92 µM | Potency [3] > 92 µM | Potency [4] > 92 µM | Potency [5] > 92 µM | Potency [6] > 92 µM | outcome [7] | Potency [8] | Potency [9]

CC(C)=CCC/C(C)=C/C=O
inactive: Potency [1] > 92 µM | Potency [2] > 92 µM | Potency [3] > 92 µM | Potency [4] > 92 µM | Potency [5] > 92 µM | Potency [6] > 92 µM | outcome [7] | activity change, negative = cytotoxicity [10] -7.95% | Potency [9]

O=C(Cl)c1c(Cl)cccc1Cl
inactive: Potency [1] > 92 µM | Potency [2] > 92 µM | Potency [3] > 92 µM | Potency [4] > 92 µM | Potency [5] > 92 µM | Potency [6] > 92 µM | outcome [7] | Potency [8] | Potency [9]

CC/C=C/C#N
inactive: Potency [1] > 92 µM | Potency [2] > 92 µM | Potency [3] > 92 µM | Potency [4] > 92 µM | Potency [5] > 92 µM | Potency [6] > 92 µM | outcome [7] | Potency [8] | Potency [9]

Cc1ccc(C)c([N+](=O)[O-])c1
inactive: Potency [1] > 92 µM | Potency [2] > 92 µM | Potency [3] > 92 µM | Potency [4] > 92 µM | Potency [5] > 92 µM | Potency [6] > 92 µM | outcome [7] | Potency [8] | Potency [9]

Cc1ccc(C)o1
inactive: Potency [1] > 92 µM | Potency [2] > 92 µM | Potency [3] > 92 µM | Potency [4] > 92 µM | Potency [5] > 92 µM | Potency [6] > 92 µM | outcome [7] | Potency [8] | Potency [9]

C=C(C)C(N)=O
inactive: Potency [1] > 92 µM | Potency [2] > 92 µM | Potency [3] > 92 µM | Potency [4] > 92 µM | Potency [5] > 92 µM | Potency [6] > 92 µM | outcome [7] | Potency [8] | Potency [9]

CCCCCCCCC/C=C/CC1CC(=O)OC1=O (stereo unspecified)
inactive: Potency [1] > 92 µM | Potency [2] > 92 µM | Potency [3] > 92 µM | Potency [4] > 92 µM | Potency [5] > 92 µM | Potency [6] > 92 µM | outcome [7] | Potency [8] | Potency [9]

Clc1ccccn1
inactive: Potency [1] > 92 µM | Potency [2] > 92 µM | Potency [3] > 92 µM | Potency [4] > 92 µM | Potency [5] > 92 µM | Potency [6] > 92 µM | outcome [7] | Potency [8] | Potency [9]

CCNc1ccccc1
inactive: Potency [1] > 92 µM | Potency [2] > 92 µM | Potency [3] > 92 µM | Potency [4] > 92 µM | Potency [5] > 92 µM | Potency [6] > 92 µM | outcome [7] | Potency [8] | Potency [9]

CNC(=O)N(c1ccccc1)c1ccccc1
inactive: Potency [1] > 92 µM | Potency [2] > 92 µM | Potency [3] > 92 µM | Potency [4] > 92 µM | Potency [5] > 92 µM | Potency [6] > 92 µM | outcome [7] | Potency [8]
